The full ranking holds about 33,000 sequences; the median of “normalized occupancy” is about 0.075, and the highest 2% start at about 0.095. The full list was thinned out, with the highest values kept by preference.

Chain of MaxL homodimer (P61244 whole entry): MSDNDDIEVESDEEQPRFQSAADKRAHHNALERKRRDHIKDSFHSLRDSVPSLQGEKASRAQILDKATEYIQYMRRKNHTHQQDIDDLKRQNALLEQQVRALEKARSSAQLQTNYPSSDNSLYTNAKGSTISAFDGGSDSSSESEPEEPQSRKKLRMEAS

The assay addresses MaxL homodimer (Homo sapiens, UniProt P61244 1-160). The experiment in a line: universal protein-binding microarray (PBM); PBS-based mixture, 10 nM His-tagged protein dimer, 2% milk, 200 ng/uL BSA, 50 ng/uL salmon testes DNA, 0.02% TX-100; detection with Alexa 488 anti-His antibody;; high values mean tight binding. To be noted: protein: recombinant; tags: C-terminal His-tag (pET21a); chain copies: 2; dsDNA, one strand shown. The method, boiled down:
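Each 8-mer received a fluorescence intensity from GenePix 4400A scans of Agilent 4 x 44 K 'all 10-mer' universal arrays. Those arrays had been incubated with His-tagged protein dimer at 10 nM, and the bound protein was marked with a fluorophore-conjugated anti-His antibody at 10 ng/μL. Binding occupancy is the intensity scaled to that of the highest-ranked sequence word.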
TCGTTCCA: the binding signal is 0.0775 normalized occupancy.

As for AGAGTTTG, the binding signal turned out to be 0.073 normalized occupancy.

Regarding AACACATG, the binding signal worked out at 0.138 normalized occupancy.

For CGTTACAC, the binding signal was 0.0819 normalized occupancy.

As for CTTTTTGA, the binding signal came to 0.0761 normalized occupancy.

Take CTTAATCA: the binding signal worked out at 0.073 normalized occupancy.

On to ACGTTGAA, for which the binding signal was 0.083 normalized occupancy.

Regarding CACATGGA, the binding signal stood at 0.162 normalized occupancy.

ACAGCATG: the binding signal came to 0.127 normalized occupancy.

CACATTGA: the binding signal stood at 0.0932 normalized occupancy.

CAAATGTA: the binding signal is 0.0834 normalized occupancy.

As for ACGTGAGA, the binding signal stood at 0.0981 normalized occupancy.

As for ACATGCAT, the binding signal came to 0.105 normalized occupancy.

Take ACACGTGA: the binding signal was found to be 0.383 normalized occupancy.

In the case of CTATTAAC, the binding signal turned out to be 0.0779 normalized occupancy.

Consider ATGCGTGC, for which the binding signal was 0.0969 normalized occupancy.

Turning to AATTTGGG, the binding signal turned out to be 0.0765 normalized occupancy.

As for CCATTCGC, the binding signal amounted to 0.0743 normalized occupancy.

As to AAATGTGC, the binding signal worked out at 0.0962 normalized occupancy.

On to ACACGCTA, for which the binding signal was found to be 0.0915 normalized occupancy.

Take AACTCACT: the binding signal was 0.0726 normalized occupancy.

With GGACGGCA, the binding signal turned out to be 0.0718 normalized occupancy.

For the sequence ATACGTTC, the binding signal was 0.0794 normalized occupancy.

As to CACGTCCG, the binding signal is 0.0797 normalized occupancy.

On to TGCGTGAA, for which the binding signal was found to be 0.0808 normalized occupancy.

Consider CTTGTAAC, for which the binding signal stood at 0.0775 normalized occupancy.

As to AGCGCGCG, the binding signal stood at 0.0841 normalized occupancy.

Consider AAGTGGGA, for which the binding signal was determined as 0.0771 normalized occupancy.

Consider CCGTGCTC, for which the binding signal came to 0.0737 normalized occupancy.

As for AGCATGCG, the binding signal stood at 0.124 normalized occupancy.

For the sequence AAACGAGG, the binding signal was 0.081 normalized occupancy.

In the case of GAAGTGCA, the binding signal stood at 0.0728 normalized occupancy.

Consider AGCATGAT, for which the binding signal turned out to be 0.107 normalized occupancy.

Take AGCCATGA: the binding signal was 0.0819 normalized occupancy.

Consider ATATGCCG, for which the binding signal was 0.0773 normalized occupancy.

Take AAGCATGC: the binding signal worked out at 0.118 normalized occupancy.

With TCTTGTAA, the binding signal is 0.0718 normalized occupancy.

In the case of ACGTCTTG, the binding signal was determined as 0.0724 normalized occupancy.

As for CGTACACA, the binding signal was found to be 0.0813 normalized occupancy.

With ACCACACG, the binding signal stood at 0.0972 normalized occupancy.

In the case of ACGTGGAC, the binding signal was 0.106 normalized occupancy.

With ATTATTCG, the binding signal is 0.0765 normalized occupancy.

ACTGCCCC: the binding signal came to 0.0751 normalized occupancy.

With CAACGCTC, the binding signal was 0.0772 normalized occupancy.

With AACAGGTG, the binding signal worked out at 0.102 normalized occupancy.

In the case of AAGCACGA, the binding signal stood at 0.0867 normalized occupancy.

For CTACGCAC, the binding signal was 0.0773 normalized occupancy.

ATGTGGCG: the binding signal is 0.0879 normalized occupancy.

As for CAACGTGC, the binding signal is 0.122 normalized occupancy.

Consider CGCGTGAG, for which the binding signal was determined as 0.109 normalized occupancy.

In the case of CATGAGTA, the binding signal was 0.0969 normalized occupancy.

In the case of ATGTAGGC, the binding signal was 0.0776 normalized occupancy.

Turning to GATGGACA, the binding signal was determined as 0.0742 normalized occupancy.

With AGCATGCT, the binding signal was 0.134 normalized occupancy.

TAGCATGA: the binding signal amounted to 0.0921 normalized occupancy.

Consider CCATGATA, for which the binding signal worked out at 0.0845 normalized occupancy.

GAGCACGC: the binding signal was determined as 0.094 normalized occupancy.

For the sequence AACGTGGG, the binding signal came to 0.114 normalized occupancy.

On to GCCATGGC, for which the binding signal amounted to 0.0823 normalized occupancy.

Take CAACGCGG: the binding signal was found to be 0.0764 normalized occupancy.

Regarding ATGTAGTG, the binding signal came out at 0.0796 normalized occupancy.

Turning to ACACGCTG, the binding signal was found to be 0.108 normalized occupancy.

Consider ACCACCTG, for which the binding signal turned out to be 0.106 normalized occupancy.

As for CGCGTGAC, the binding signal was determined as 0.134 normalized occupancy.

Turning to GCAAGGTA, the binding signal worked out at 0.0757 normalized occupancy.

With GCATTAGC, the binding signal came to 0.0727 normalized occupancy.

For the sequence AATAGAGC, the binding signal is 0.0803 normalized occupancy.

As to AAATGACC, the binding signal came out at 0.0764 normalized occupancy.

Regarding GGCGCACA, the binding signal worked out at 0.0793 normalized occupancy.

With ATCATATC, the binding signal was 0.0861 normalized occupancy.

CCGCCACC: the binding signal was 0.0762 normalized occupancy.

Consider CCCGGTAG, for which the binding signal came out at 0.0721 normalized occupancy.

For CCATAGCC, the binding signal was found to be 0.0762 normalized occupancy.

Turning to CTGGTCGC, the binding signal was found to be 0.0732 normalized occupancy.

As to GTTCTAGA, the binding signal is 0.0745 normalized occupancy.

As for TACTTCTA, the binding signal is 0.0754 normalized occupancy.

With CGCCCCCC, the binding signal was 0.0791 normalized occupancy.

ATGGACTA: the binding signal stood at 0.0826 normalized occupancy.

In the case of TTAATGAA, the binding signal was determined as 0.0772 normalized occupancy.

For TACGAACA, the binding signal came out at 0.0754 normalized occupancy.

For CAAACAGG, the binding signal was found to be 0.0747 normalized occupancy.

Regarding GCGACGCA, the binding signal was 0.0736 normalized occupancy.

Consider AGTATGTG, for which the binding signal stood at 0.081 normalized occupancy.

On to CAAATGGG, for which the binding signal is 0.0805 normalized occupancy.

As for AACGTGCG, the binding signal was found to be 0.108 normalized occupancy.

For CCGAGAGA, the binding signal came out at 0.0728 normalized occupancy.

For GCTCCCAC, the binding signal was 0.075 normalized occupancy.

For the sequence GACGTTTA, the binding signal is 0.0757 normalized occupancy.

As to GATGGCAA, the binding signal is 0.0752 normalized occupancy.

As to CAGTGCTC, the binding signal came out at 0.0745 normalized occupancy.

Consider CACCCATC, for which the binding signal is 0.0827 normalized occupancy.

In the case of CTGTGTGC, the binding signal is 0.0783 normalized occupancy.

With AATGTTAC, the binding signal turned out to be 0.0779 normalized occupancy.

As for ACACCTGG, the binding signal was 0.0881 normalized occupancy.

In the case of CGATGTGA, the binding signal was 0.0833 normalized occupancy.

AAGCATTG: the binding signal was found to be 0.0783 normalized occupancy.

With ACCCACGC, the binding signal is 0.105 normalized occupancy.

As to CATATGAA, the binding signal was 0.088 normalized occupancy.

ACACGAGA: the binding signal came out at 0.0977 normalized occupancy.

Take CGACCCTC: the binding signal was 0.0724 normalized occupancy.

For CCGTGACG, the binding signal was determined as 0.0782 normalized occupancy.

ACATGTCG: the binding signal worked out at 0.1 normalized occupancy.

Regarding ACCCAAAG, the binding signal was determined as 0.072 normalized occupancy.

CGGGTGCA: the binding signal worked out at 0.0755 normalized occupancy.

Turning to AGGTGGTA, the binding signal turned out to be 0.0821 normalized occupancy.

As for AGGTGTAC, the binding signal amounted to 0.0803 normalized occupancy.

Regarding GCCATGAC, the binding signal is 0.0739 normalized occupancy.

Regarding ATCGTGCG, the binding signal was 0.0851 normalized occupancy.

AAACATGA: the binding signal was 0.0907 normalized occupancy.

Take CATGCTCA: the binding signal turned out to be 0.099 normalized occupancy.

Consider AGCACGCA, for which the binding signal is 0.0909 normalized occupancy.

Turning to GCCACAGC, the binding signal worked out at 0.0723 normalized occupancy.

Regarding TAGGAAAA, the binding signal turned out to be 0.0729 normalized occupancy.

For CACGTGAA, the binding signal was found to be 0.231 normalized occupancy.

With CACGCACA, the binding signal stood at 0.0923 normalized occupancy.

In the case of GCAATCTA, the binding signal came out at 0.0722 normalized occupancy.

As for GATGCCCC, the binding signal was found to be 0.0764 normalized occupancy.

For the sequence GACAGACC, the binding signal amounted to 0.0741 normalized occupancy.

Regarding ATATATGC, the binding signal is 0.0867 normalized occupancy.

In the case of ACATATCC, the binding signal worked out at 0.0835 normalized occupancy.

In the case of CAGCGGTA, the binding signal came to 0.0751 normalized occupancy.

AACGCCCG: the binding signal turned out to be 0.0749 normalized occupancy.

For the sequence CTTACTAA, the binding signal worked out at 0.0721 normalized occupancy.

Take ACGTGCCC: the binding signal is 0.0948 normalized occupancy.

With AATGCTTC, the binding signal is 0.0816 normalized occupancy.

Take CCCATGCG: the binding signal was 0.138 normalized occupancy.

Take CGCTCACC: the binding signal was determined as 0.0763 normalized occupancy.

As to AGCAATTC, the binding signal stood at 0.0722 normalized occupancy.

In the case of ACAGCTAT, the binding signal stood at 0.0762 normalized occupancy.

For the sequence AATGCGGG, the binding signal amounted to 0.0799 normalized occupancy.

In the case of AGCAGACA, the binding signal came to 0.0774 normalized occupancy.

As for AACCCCCC, the binding signal turned out to be 0.0825 normalized occupancy.

In the case of CATGCAGA, the binding signal was determined as 0.0959 normalized occupancy.

GTGGGGCA: the binding signal is 0.0781 normalized occupancy.

For TGCCAGAA, the binding signal was 0.0775 normalized occupancy.

As for AAGCGCGT, the binding signal was 0.0758 normalized occupancy.

With AACGTTCA, the binding signal stood at 0.0836 normalized occupancy.

As for ATGATAAG, the binding signal was found to be 0.0844 normalized occupancy.

On to ACTTTTAT, for which the binding signal amounted to 0.0748 normalized occupancy.

Regarding CCCGTGAA, the binding signal is 0.0812 normalized occupancy.

With CCATGAGA, the binding signal came to 0.0896 normalized occupancy.

Regarding GCATGGGA, the binding signal amounted to 0.0967 normalized occupancy.

Take GATGCGTA: the binding signal was determined as 0.0807 normalized occupancy.

Consider GTACGTGA, for which the binding signal worked out at 0.078 normalized occupancy.

Turning to CCACCTGG, the binding signal amounted to 0.105 normalized occupancy.

TGATTCCA: the binding signal worked out at 0.0829 normalized occupancy.

With ACCATATA, the binding signal was found to be 0.0814 normalized occupancy.

Regarding GCATGGCC, the binding signal stood at 0.0963 normalized occupancy.

As for ATATGCTC, the binding signal is 0.0928 normalized occupancy.

Take ACACATAA: the binding signal turned out to be 0.082 normalized occupancy.

Regarding AGTGAAAG, the binding signal amounted to 0.0743 normalized occupancy.

For the sequence CCACGTGA, the binding signal came out at 0.482 normalized occupancy.

Turning to CATATGAC, the binding signal worked out at 0.0954 normalized occupancy.

On to ATACGCGC, for which the binding signal was 0.0771 normalized occupancy.

For CCCTAATA, the binding signal came out at 0.0744 normalized occupancy.

For GACGTTGA, the binding signal worked out at 0.0764 normalized occupancy.

With ACCTGATG, the binding signal came to 0.0825 normalized occupancy.

In the case of ATACGAGA, the binding signal turned out to be 0.0785 normalized occupancy.

For AATTAAAT, the binding signal was determined as 0.0748 normalized occupancy.

Consider AACGTGAA, for which the binding signal worked out at 0.0849 normalized occupancy.

As for CGCGCGTC, the binding signal stood at 0.075 normalized occupancy.

AAGGTTTA: the binding signal is 0.0757 normalized occupancy.

On to CACGCCTG, for which the binding signal came to 0.0966 normalized occupancy.

Regarding CACGTGTA, the binding signal turned out to be 0.536 normalized occupancy.

Consider GGCGTGAC, for which the binding signal is 0.0927 normalized occupancy.

Take GTATGGAA: the binding signal turned out to be 0.0836 normalized occupancy.

As for AACGAGTG, the binding signal was determined as 0.0753 normalized occupancy.

Take ATAGTCAG: the binding signal was determined as 0.0801 normalized occupancy.

On to CCATGCGG, for which the binding signal amounted to 0.145 normalized occupancy.

Turning to CATACACC, the binding signal is 0.0901 normalized occupancy.

For CACCGTGC, the binding signal came out at 0.0868 normalized occupancy.

Regarding CGCATGCC, the binding signal was 0.116 normalized occupancy.

The record behind these values is publication PMC4242493, “Sequence specificity incompletely defines the genome-wide occupancy of Myc”.
